Measurements: PubChem BioAssay AID2685 (National Center for Advancing Translational Sciences (NCATS), 2010)
Among all 320,000 compounds or so, about 2,100 (0.66%) were called active. Inconclusive results (about 53%) are left out. Calls come from the whole dose curve; as a rule, active = well fitted inhibition curve with a large enough effect in the signal ratio, with a control signal flat (not every such curve was filed as active); inconclusive = small, poorly fitted or top-dose-only effect, or effect the other way, or a change in a side signal; inactive = flat fitted curve, though single readings scatter; the % refers to the signal ratio. The list comes from a sample in which actives are over-represented; it also holds similar structures and randomly drawn compounds.

experiment: qHTS Assay for Lipid Storage Modulators in Drosophila S3 Cells; conditions: BODIPY lipid droplet fluorescence, 18-24 h, cells fed with added oleic acid; cell number change: measured here: cell count max response; series mostly up to 46.1 µM;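 for cell number change: cells counted by Cell Tracker Red CMTPX staining in the red channel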
Method in brief: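 Drosophila S3 cells got compounds at several concentrations plus oleic acid (400 uM solution). Laser-scanning cytometry with 488 nm excitation read lipid droplets at 500-530 nm and cells at 575-640 nm. Percent activity was relative to 20 uM Triacsin C.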
Potency is the fitted concentration of half-maximal effect.

Row | SMILES | Potency | cell number change | outcome
1 | O=C(CN(c1ccc(F)cc1)S(=O)(=O)c1ccccc1)NC1CC2CCC1C2 (stereo not given) | inactive | 10.7% | –
2 | CCOc1ccc(/C=N/n2nnnc2N)cc1O | inactive | 23.4% | –
3 | Cc1cc2c(cc1S(=O)(=O)NCc1ccccc1)n(C)c(=O)c(=O)n2C | inactive | -17.3% | –
4 | c1ccc(CN2CCC(N3CCC(N4CCCCCC4)CC3)CC2)cc1 | 0.82 µM (active) | -20.6% | –
5 | Cc1ccc(N=Nc2c(O)c3ccccc3[nH]c2=O)c(S(=O)(=O)N(C)C)c1 | inactive | 7.5% | –
6 | CC(C)(C)c1ccc(OCc2nnc(SCC(N)=O)n2N)cc1 | inactive | – | –
7 | N=c1n(CCN2CCCCC2)c2ccccc2n1CC(O)c1ccco1 (stereo not given) | inactive | 15.8% | –
8 | CC(=O)NNC(=O)c1[nH]c2ccc(Cl)cc2c1-c1ccccc1 | inactive | 19.7% | –
9 | CCc1ccc(-c2cc(C)no2)cc1S(=O)(=O)NCc1ccccc1OC | inactive | 2.29% | –
10 | Cc1ccc(CS(=O)(=O)c2ncc(Cl)c(C(=O)Nc3nnc(C(C)C)s3)n2)cc1 | inactive | -27.5% | –
11 | CCOC(=O)c1c(C)nc(-c2ccccc2)nc1N | inactive | 1.72% | –
12 | COc1ccc(NC(=O)Cc2ccccc2)cc1 | inactive | -1.56% | –
13 | CCCNc1c(NS(=O)(=O)c2ccc(NC(=O)CC)cc2)c(=O)oc2ccccc12 | inactive | -23.3% | –
14 | Cc1cc(C)cc(NC(=S)N2CCC(N(C)CC3CCCO3)CC2)c1 (stereo not given) | inactive | 11.9% | –
15 | COc1ccccc1-n1c(SCC(=O)N2CCOCC2)nc(O)cc1=O | inactive | -21.1% | –
16 | O=C(CCN1C(=O)[C@@H]2Cc3ccccc3CN2C1=O)N[C@H](C(=O)O)c1ccccc1 | inactive | 8.94% | –
17 | CCOC(=O)C1CCN(C(=O)CC(NS(=O)(=O)c2ccc(OC)cc2)C(C)C)CC1 (stereo not given) | inactive | 5.69% | –
18 | CC1=C(C)CC(C(=O)NCC(=O)c2ccccc2)C(C(=O)O)C1 (stereo not given) | inactive | – | –
19 | O=C(CN1CCc2ccccc21)NC(=O)NCc1ccccc1 | inactive | – | –
20 | O=C(O)CCCCCN1C(=O)/C(=C\c2ccncc2)SC1=S | 3.26 µM (active) | -19.2% | –
21 | O=C1NCC(COCc2ccco2)O1 (stereo not given) | 16.4 µM (active) | 0.961% | –
22 | O=C1Nc2ncccc2OC1CCO (stereo not given) | 25.9 µM (active) | -19.3% | –
23 | Cc1ccc2nc(-c3ccccc3)c(-c3ccccc3)nc2c1 | inactive | 8.82% | –
24 | COc1ccccc1CN(C)C(=O)CN1C(=O)c2ccccc2C1=O | inactive | 14.5% | –

Row | SMILES | Potency | cell number change | outcome
25 | CCN(CC)C(=O)c1sc2nc(-c3cccs3)cc(-c3ccc(Cl)cc3)c2c1N | 20.6 µM (active) | 23.2% | –
26 | COC(=O)COc1ccc(S(=O)(=O)N2CCc3ccccc3C2)cc1 | 7.31 µM (active) | 22.6% | –
27 | CC(C)Sc1nnc([C@@H]2CCCN2C(=O)OC(C)(C)C)o1 | 32.6 µM (active) | -3.74% | –
28 | CCN(C(=O)CSc1nnc(Cc2ccccc2F)n1N)C1CCS(=O)(=O)C1 (stereo not given) | 8.2 µM (active) | -2.07% | –
29 | CCN(c1cccc(C)c1)S(=O)(=O)c1cc(CN2C(=O)c3cccnc3C2=O)ccc1OC | 8.2 µM (active) | 7.63% | –
30 | CCCn1c(/C=N/Nc2nc3ccccc3[nH]2)nc2ccccc21 | 13 µM (active) | -13.7% | –
31 | CC1(C(=O)NC2CCCCCC2)CCC(=O)N1Cc1ccc2c(c1)OCO2 (stereo not given) | inactive | -18.4% | –
32 | O=C(COc1ccccc1)NCc1ccccc1 | inactive | – | –
33 | Cc1[nH]n(C)c(=O)c1[N+](=O)[O-] | inactive | 4.99% | –
34 | COc1ccccc1C(C)NC(=O)c1cc(=O)[nH]c2ccccc12 (stereo not given) | inactive | -5.13% | –
35 | CCCCn1c(SCC(=O)N2CCc3ccccc32)nnc1-c1ccncc1 | inactive | -7.69% | –
36 | O=[N+]([O-])c1cc2c(cc1Br)CCN2 | inactive | -0.505% | –
37 | CCOC(=O)c1sc(=S)n(-c2ccccc2)c1N | inactive | -17.5% | –
38 | O=C(/C(=C/c1cccc(Cl)c1)c1nc2ccccc2[nH]1)c1ccccc1 | 9.2 µM (active) | -22.6% | –
39 | COc1ccc2sc(-c3ccccc3OC)c(C#CCCO)c2c1 | inactive | -1.81% | –
40 | CCOC(=O)c1c(C)nc2c3ccccc3ccn12 | inactive | -20.3% | –
41 | CCc1cc(C(=O)Nc2ncccc2O)sc1C | inactive | -6.68% | –
42 | O=C(CCc1nnc2n(Cc3ccc(Cl)cc3)c(=O)c3ccccc3n12)NCCCN1CCOCC1 | inactive | – | –
43 | Cc1ccc(/C=N/NC(=O)Cc2c(F)cccc2Cl)s1 | inactive | 13.4% | –
44 | CCOC(=O)C1C(=O)Nc2nc(C)nn2C1c1ccccc1 (stereo not given) | inactive | – | –
45 | COc1ccccc1CNCc1cc(OC)c(OC)cc1OC | inactive | -2.42% | –
46 | N#Cc1ccc(C(=O)OCCCc2cc3ccccc3c(=O)o2)cc1 | inactive | 18% | –
47 | CCOc1ncccc1C(=O)N(CC)CC(=O)Nc1ccc(NC(C)=O)cc1 | inactive | 4.04% | –
48 | Cc1cc(Nc2ccc(F)c(F)c2)nc(-c2ccccc2O)n1 | inactive | -20.3% | –

Row | SMILES | Potency | cell number change | outcome
49 | COc1ccccc1N(CC(=O)Nc1ccc(Cc2ccncc2)cc1)S(=O)(=O)c1ccccc1 | 7.31 µM (active) | 27.6% | –
50 | COc1ccc(NC(=O)c2ccccc2N2C(=O)C3C4C=CC(C5CC45)C3C2=O)c(OC)c1 (stereo not given) | inactive | -15.3% | –
51 | CCOC(=O)N1CCN(CC(O)COc2ccccc2C(C)C)CC1 (stereo not given) | inactive | -2.25% | –
52 | CCN(C(=O)COC(=O)/C=C/c1ccc(OC(F)F)c(OC)c1)C1CCS(=O)(=O)C1 (stereo not given) | inactive | 4.02% | –
53 | CCOC(=O)N1CCN(C(=O)CSc2ccccc2)CC1 | inactive | – | –
54 | O=C(CCc1ccccc1)NC(NC(=S)Nc1ccc(Br)cc1)C(Cl)(Cl)Cl (stereo not given) | inactive | -27.3% | –
55 | COc1ccc(COC(=O)C2CC(=O)N(Cc3ccc(C)cc3)C2)cc1 (stereo not given) | – | -16.1% | inactive [at 0.369 µM]
56 | O=C(c1ccccc1)c1cccn1CC(=O)N1CCCCCC1 | inactive | 10.2% | –
57 | CCN(CC)CCn1c(=N)n(CCOc2ccccc2)c2ccccc21 | inactive | -6.28% | –
58 | CC(=O)Nc1ccc(S(=O)(=O)Nc2cccc(-c3ccc4nncn4n3)c2)cc1 | 0.731 µM (active) | -19.1% | –
59 | COc1ccc(S(=O)(=O)N(C)c2ccc(C(=O)N3CCCCC3)cc2)cc1OC | inactive | 2.05% | –
60 | CC(=O)N(Cc1cccnc1)Cc1cc2ccc(C)cc2[nH]c1=O | inactive | -7.01% | –
61 | O=C(CSC1=NCCS1)N1CCN(c2ccccc2)CC1 | inactive | -11.5% | –
62 | COc1cc(NC(=O)CSc2nnnn2C2CCCC2)cc(OC)c1 | inactive | 5.13% | –
63 | CC(NC(=O)CN(c1ccc(Cl)cc1)S(C)(=O)=O)c1ccccc1 (stereo not given) | inactive | 17.6% | –
64 | CSc1nnc(C)c(=O)n1COC(=O)COc1ccc(F)cc1 | inactive | – | –
65 | COc1ccccc1NC(=O)CC1C(=O)Nc2ccccc2N1C(=O)c1ccccc1 (stereo not given) | inactive | 5.14% | –
66 | CCC(=O)N1CCN(c2ccccc2NC(=O)c2ccc(-c3cccc([N+](=O)[O-])c3)o2)CC1 | inactive | 8.53% | –
67 | O=C(Nc1cccc(Br)c1)c1ccc(CSc2ccccc2)cc1 | inactive | -13.3% | –
68 | Cc1c(NC(=O)COc2cccc(F)c2)c(=O)n(-c2ccccc2)n1C | inactive | -5.04% | –
69 | O=C(CSc1ncccn1)Nn1cnnc1 | 7.31 µM (active) | -0.567% | –
70 | CCN(C(=O)CN1C(=O)/C(=C/c2ccccc2)SC1=S)C1CCS(=O)(=O)C1 (stereo not given) | inactive | -6.26% | –
71 | CCN(CC)S(=O)(=O)c1ccc(C(=O)NCCCN=C2NS(=O)(=O)c3ccccc32)cc1 | inactive | 17.2% | –
72 | Cc1cc[n+](CC(=O)N2CCCc3ccccc32)cc1 | inactive | -2.96% | –

Row | SMILES | Potency | cell number change | outcome
73 | CCOc1ccc(NC(=O)CN2C(=O)C3CCCN3C2=O)cc1 (stereo not given) | inactive | – | –
74 | COc1cc(OC)cc(C(=O)NCC(=O)OCC(=O)NC(C)(C)C)c1 | inactive | 16.7% | –
75 | COc1cccc(CNC(=O)COC(=O)c2nc(Cl)c(Cl)c(Cl)c2Cl)c1 | 14.6 µM (active) | -29.4% | –
76 | Cc1cc(O)c(C(C)C)cc1NS(=O)(=O)c1ccccc1 | inactive | -16.1% | –
77 | Cc1ccc(-n2nc3c(c2NC(=O)C2CCCC2)CS(=O)(=O)C3)cc1 | inactive | -12.8% | –
78 | CCOC(=O)c1c(O)c(O)c(C(=O)OCC)n1-c1ccccc1 | inactive | 6.34% | –
79 | COc1ccc(C(=O)CC2SC(N)=NC2=O)cc1 (stereo not given) | inactive | 30% | –
80 | COc1ccccc1/C=C/C(=O)OCC(=O)NCc1ccco1 | inactive | 4.89% | –
81 | Clc1ccc(-n2ncc3c(NCc4cccnc4)ncnc32)cc1Cl | 13 µM (active) | -22.6% | –
82 | O=C1c2ccccc2C(=O)C1c1ccc(Cl)cc1 | inactive | -2.4% | –
83 | COc1ccc(-c2nc(CCNC(=O)c3ccc(Br)o3)cs2)cc1 | inactive | 29.2% | –
84 | CC(=O)OCC(OC(C)=O)C(OC(C)=O)C(OC(C)=O)C(=O)Nc1ccccc1 (stereo not given) | inactive | 13.3% | –
85 | COc1ccc(Br)cc1/C=N/n1c(C)nc2ccccc2c1=O | 3.66 µM (active) | -4.17% | –
86 | OC[C@H]1O[C@@H](O[C@@H]2[C@@H](CO)O[C@@](O)(CO)[C@H]2O)[C@H](O)[C@@H](O)[C@H]1O | inactive | – | –
87 | O=C(Nc1cccc(C(F)(F)F)c1)c1cc(-c2ccco2)on1 | inactive | 7.92% | –
88 | CN(C)c1ccc(NC(=O)CN2CCC(NC(=O)C3CCCCC3)CC2)cc1 | inactive | 6.84% | –
89 | COC(=O)c1ccc(Cl)c(NC(=O)CN2CCN(Cc3ccccc3)CC2)c1 | inactive | 2.04% | –
90 | Cn1c2ccccc2c(=O)c2ccc(C#Cc3ccccn3)cc21 | 14.6 µM (active) | -26.5% | –
91 | COc1ccc(-n2nc3c(c2NC(=O)CBr)CSC3)cc1 | inactive | 13.3% | –
92 | CCOC(=O)N1CCN(C(=O)CSc2ccc(Cl)cc2)CC1 | 2.59 µM (active) | 4.78% | –
93 | CCN(CC)CCCNC(=O)C1CCCN(c2nnc(N3CCCC3=O)s2)C1 (stereo not given) | 25.9 µM (active) | -17% | –
94 | C=CCn1c(SCc2nc3ccccc3nc2C)nnc1-c1ccoc1C | inactive | -18.3% | –
95 | COC(=O)c1ccc(NC(=S)N2CCCC2)cc1 | inactive | -8.77% | –
